High-throughput results from PubChem.
HCMV antiviral – inhibitors of human cytomegalovirus; HFF cells, HCMV-luciferase reporter, 72 h; stronger effect = lower value; activity change, negative = inhibition, % at 57.5 µM; hit rate 4.5% among 410,000; in the data active means activity change below about -60%; inconclusive means no clear call, values can overlap the other calls; inactive means above about -39%; further: on the % scale 0 is the no-effect control and ±100 the full control effect
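After 16 h attachment at 37C, HFF cells received test compound and HCMV-luciferase (1 PFU/cell); reporter luminescence read 72 h later, data normalized against buffer-only and known inhibitor Salinomycin.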
Shiga toxin inh – inhibitors of Shiga toxin in Vero cells. inhibition, % at 38.7 µM. Vero cells, Shiga toxin protein synthesis inhibition reporter. hit rate 9.2% among 290,000; in the data active means inhibition mostly above about 28%, no sharp cut-off; inactive means mostly below about 43%; further: 0% is about no effect
Cycloheximide cs – counter-screen for Shiga toxin inhibitors: cycloheximide protein synthesis inhibition; cell reporter, cycloheximide protein synthesis inhibition counterscreen; hit rate 12% among 300,000; max response, %; in the data active means max response mostly above about 13%, no sharp cut-off; inactive means mostly below about 14%; further: read at 38.3 µM for the half of the compounds with a filed dose; 0% is about no effect
Pf growth 96h – P. falciparum growth inhibition at 96 hours; Potency, µM (highest dose often 28.7 µM), for inactives: at the highest dose activity change, negative = inhibition, usual class: inhibitors; AID 504834; P. falciparum luciferase reporter growth, 96 h; hit rate 6.9% among 320,000; further: potency means the concentration at half of the fitted maximal effect; on the % scale 0 is the no-effect control and ±100 the full control effect
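Luminescence readout: decreased luciferase signal marks inhibited growth of reporter-expressing P. falciparum in infected red cells (2% hematocrit, 0.05% parasitemia final), exposed to compound two generations (96 h, 37 C, 5% CO2).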
Pf growth 48h – P. falciparum growth inhibition at 48 hours (one generation); P. falciparum luciferase growth in erythrocytes, 48 h; Potency, µM (highest dose often 28.7 µM), inactives show at the top dose activity change, negative = inhibition, hits mostly inhibitors; hit rate 5.9% among 310,000; further: potency means the concentration at half of the fitted maximal effect; on the % scale 0 is the no-effect control and ±100 the full control effect
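A one-generation exposure of luciferase-tagged malaria parasites in RPMI 1640/Albumax erythrocyte culture, 37 C and 5% CO2. Inhibition is inferred from decreased luminescence after adding detection reagent.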
* = called active by the depositor; i = inactive; u = inconclusive; x = no result given; [ ] = remark or other dose. Most compounds without a hit are left out; they make up all but 20% or so of the library. Unless noted, the call rests on the fitted dose curve; in most records, active means well fitted inhibition curve with a large enough effect; inconclusive means small, poorly fitted or top-dose-only effect, or another doubt; inactive means no such curve, though single readings can be large or run the other way.

SMILES | HCMV antiviral | Shiga toxin inh | Cycloheximide cs | Pf growth 96h | Pf growth 48h
C=CCNC(=O)c1ccc2c3n(nc2c1)-c1ccc(Cl)cc1CO3 | 34.0 | x | x | x | x
Cc1cc(C)c2c(=O)cc(C(=O)Nc3c(C)n(C)n(-c4ccccc4)c3=O)oc2c1 | 15.9 | x | x | x | x
CCn1c(SCC(=O)OC)nc2cc(S(=O)(=O)N3CCOCC3)ccc21 | -17.4 | x | x | -10.0% | -13.8%
CNC(=O)c1cccc(NC(=O)c2ccccc2OCc2ccccc2)c1 | 28.6 | 16.3 | -3.3 | -22.6% | -5.0%
O=C(CCCCl)NC(=S)Nc1ccc(N2CCOCC2)cc1 | 92.8 | 95.9* | 33.8* | 64.2% | 127.7%
COc1ccc(-n2c(C)c([N+](=O)[O-])c3ccc(O)c(CN(C)C)c32)cc1 | -91.9* | -11.6 | -6.3 | u | 0.828µM*
NC(=O)C1(N2CCCCC2)CCN(c2nc(-c3ccc(Br)cc3)cs2)CC1 | u | -28.3 | -14.0 | u | x
Cc1[nH]c2ccccc2c1/C=C(\C#N)C(=O)NC(C)c1ccccc1 (stereo not given) | -8.5 | -5.3 | -2.9 | u | u
COc1cccc(C(C)(O)c2nc(-c3ccc(S(C)(=O)=O)cc3)cs2)c1 (stereo not given) | -85.7* | x | x | x | x
CC1(C)OC(=O)N(c2ccccc2)C12C=Cc1c(ccc3ccccc13)O2 (stereo not given) | -15.0 | 2.8 | 8.3 | 136.4% | 13.1µM*
Cc1cc(=O)[nH]c(SCCc2ccccc2)n1 | -20.5 | -6.4 | -3.9 | 53.4% | 14.5%
CCOc1ccccc1C(=O)Nc1ccc(S(=O)(=O)Nc2ncccn2)cc1 | 18.2 | x | x | x | x
Cc1ccc2c(CN3CC(C)CC(C)C3)cc(=O)oc2c1 (stereo not given) | 8.0 | -4.0 | -3.2 | 1.1% | u
Cc1nn(C)cc1C1C(C#N)=C(N)N(c2ccc(F)c([N+](=O)[O-])c2)C2=C1C(=O)CCC2 (stereo not given) | 2.0 | -4.3 | -0.9 | 9.28µM* | u
CC(C)(C)NC(=O)c1nn(Cc2ccccc2)c(=O)c2ccccc12 | 102.3 | 13.9 | 13.9 | u | -5.3%
CCOC(=O)c1ccc(NC(=O)C(=O)NCc2ccncc2)cc1 | -27.7 | 7.7 | 5.3 | 42.5% | 16.8%
Cc1sc2ncn(CC(=O)N3CCC(C(N)=O)CC3)c(=O)c2c1S(=O)(=O)N1CC(C)CC(C)C1 (stereo not given) | -1.1 | -12.1 | 0.6 | -8.8% | u
CCOc1ccc(OCC)c(-c2c(=O)n(OCc3ccc(C(C)(C)C)cc3)c3ccccc3[n+]2[O-])c1 | -39.3 | 11.7 | 2.1 | 11.7µM* | u
COc1ccccc1Oc1ccc(S(=O)(=O)N2CCOCC2)cc1S(=O)(=O)N1CCOCC1 | -29.2 | -2.1 | -2.5 | -6.0% | u
O=C(CCNS(=O)(=O)c1ccc2c(c1)CCN2C(=O)C1CC1)Nc1ccc(F)cc1F | -9.9 | x | x | x | x
Cc1ccc(NC(=S)Nc2ccc(C(C)C)cc2)cc1S(=O)(=O)N1CCCCCC1 | -99.0* | 81.7* | 27.8* | u | u
CCC(=O)N1CCN(c2ccc(NC(=O)c3cccs3)cc2)CC1 | -7.3 | 68.3* | 14.9* | 13.1µM* | -4.5%
Cc1c(Cc2ccccc2)c(=O)oc2cc(OCC(=O)NCC(O)c3ccccc3)ccc12 (stereo not given) | -14.4 | -6.8 | 16.6 | u | u
CC(OC(=O)CC1CCCCC1)C(=O)Nc1cccc(C#N)c1 (stereo not given) | -14.3 | x | x | 8.4% | u
O=C(c1cc2cc(C(F)(F)F)ccc2s1)N1CCOCC1 | -23.8 | 83.7* | 35.8* | 32.9% | 34.3%
SMILES | HCMV antiviral | Shiga toxin inh | Cycloheximide cs | Pf growth 96h | Pf growth 48h
O=C(/C=C/NNC(=O)c1ccc(Cl)cc1)c1ccccc1 | -16.2 | 46.8* | 31.1* | -20.3% | -30.4%
Cc1cc(C(=O)CS(=O)(=O)c2ccccc2)cc(C)c1OC(=O)N(C)C | 12.6 | 61.8* | 25.0* | u | u
CCn1nc(C(=O)OCC(=O)Nc2nc(-c3ccc(OC)cc3)cs2)c2ccccc2c1=O | 11.8 | 49.8* | 46.4* | 245.7% | 177.9%
CCOC(=O)c1[nH]c2ccccc2c1NC(=O)Nc1ccc(OC)cc1 | -18.6 | 11.2 | 9.9* | 20.2% | 20.5%
Cc1ccc(-n2ncc3c(Nc4cccc(C(F)(F)F)c4)ncnc32)cc1C | -65* | x | x | x | x
O=C(NCc1cccs1)C1CCC(CNS(=O)(=O)c2ccccc2)CC1 (stereo not given) | 15.9 | 22.0 | 7.1 | 81.1% | -3.8%
CCCSc1ccc([C@@H]2[C@H]3C(=O)N(CC)C(=O)[C@H]3[C@]3(C(=O)OC)CCCCN23)cc1OC | 31.8 | x | x | 11.7µM* | 10.4µM*
CC1CCN(C(=O)c2cc(Cl)ccc2NC(=O)c2ccco2)CC1 | -60.1* | -4.7 | -3.3 | 2.33µM* | 6.5%
CCCC(=O)Nc1ccc(C2C(=O)c3ccccc3C2=O)cc1 | 163.7 | 28.0 | 12.1* | 0.0% | 122.8%
Cc1ccccc1Nc1nc(N)nc(COC(=O)c2cccc(S(=O)(=O)NCc3ccccc3)c2)n1 | -1.5 | -2.5 | -3.0 | 13.1µM* | u
CN(CC(=O)Nc1ccc(F)cc1)C(=O)COC(=O)c1cc(S(=O)(=O)N(C)C)ccc1N1CCCC1 | 9.8 | x | x | 8.28µM* | 11.7µM*
CNC(=O)c1ccc(NC(=O)C2CCN(S(=O)(=O)c3cccc(C(F)(F)F)c3)CC2)cc1 | 0.0 | x | x | u | 13.1µM*
CCCN(C(=O)c1ccccc1Cc1ccccc1)C1CCS(=O)(=O)C1 (stereo not given) | -11.5 | x | x | u | u
COc1ccc(NC(=O)[C@H](C)NC(=O)C2CCN(S(=O)(=O)c3ccc(C)cc3)CC2)cc1 | -15.6 | 1.6 | -1.7 | u | -25.8%
CC(/C=C/c1ccc2c(c1)OCO2)=N/NC(=O)c1cccnc1 | -15.7 | 62.0* | 23.4* | 39.1% | 35.9%
Cc1cc(NC(=O)c2noc3c2CCCC3)nn1Cc1ccc(Cl)cc1 | -36.1 | 11.9 | 18.9 | -29.8% | 11.1%
CN(c1nc2c(c(=O)n(C)c(=O)n2C)n1CC(=O)c1ccccc1)C1CCCCC1 | u | 43.8 | 11.5 | 10.4µM* | u
C/C=C(\C)C(=O)NCCN1C2=NC[C@H](C(C)C)N2C[C@H]1Cc1ccc(O)cc1 | 11.9 | 10.7 | -1.7 | 3.29µM* | 4.9%
COc1ccc(NC(=S)Nc2ncccc2C)c(OC)c1 | -63.1* | 68.1 | 62.8* | u | 18.9%
Fc1ccc(Cn2nnc(-c3ccc(Cl)cc3)n2)cc1 | 25.9 | 55.8* | 34.5* | 1.9% | 55.5%
CN(CCN1CCc2ccccc2C1)Cc1nc(-c2ccc3c(c2)OCO3)no1 | 40.1 | -8.3 | -1.4 | u | 17.0%
CC(C(=O)O)n1c(-c2ccn[nH]2)n[nH]c1=S (stereo not given) | 47.3 | 16.2 | 0.9 | 19.8% | 34.9%
Cn1nc(C(=O)OCC(=O)c2ccccc2)c2ccccc2c1=O | 1.3 | x | x | x | x
Cc1cc(C)c(C(=O)COC(=O)c2cccc(S(=O)(=O)NCc3ccccc3)c2)cc1C | u | 11.0 | 22.5* | -0.6% | 0.7%
C[C@@H]1CC2[C@@H]3CC[C@H]4CC(=O)CC[C@]4(C)C3=CC[C@]2(C)[C@@]1(O)C(=O)CO (stereo not given in full) | -100.9* | 11.2 | -6.3 | u | -4.4%[0.00184 µM]
SMILES | HCMV antiviral | Shiga toxin inh | Cycloheximide cs | Pf growth 96h | Pf growth 48h
O=C(CSc1ccc(Cl)cc1)NC1CCCc2ccccc21 (stereo not given) | 14.9 | 12.5 | -0.8 | -16.6% | -1.6%
c1ccc2[nH]c(N3CCOCC3)nc2c1 | 20.7 | 6.5 | -1.0 | -11.9% | 13.6%
CC(C)CNC(=S)NNC(=O)c1ccc2c(c1)OCO2 | 94.7 | -12.4 | -3.8 | x | 25.5%
Nn1c(Cc2ccccc2)nc2ccccc2c1=O | 65.2 | x | x | x | x
CCOc1cc(C(=O)N(CC)CC(=O)Nc2ccc3c(c2)OCCO3)ccc1OC | 18.8 | x | x | 30.7% | 82.7%
N/C(=N\OC(=O)Cc1ccccc1)c1ccccc1Cl | 23.5 | 93.7* | 58.7* | 0.0% | 42.3%[5.75 µM]
